The list is not random: actives were taken first. Their share in the collection is about 6.8%.
DPM-DC inhibit: inhibitors of Streptococcus pneumoniae diphosphomevalonate decarboxylase. calls only at 10 µM. purified DPM-DC, PK/LDH coupled NADH fluorescence. AID 556. 65,000 compounds, 0.49% hits;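 active = the 320 compounds with the highest percent inhibition in the single-dose primary screen, excluding strongly autofluorescent ones, cut at about 32% in these data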;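 note: kinetic rate of NADH fluorescence loss reporting ADP formed by the decarboxylase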
Abs 340nm: compound absorbs light at 340 nm | compound absorbance at 340 nm, fold over control | fold change at 10 µM | 65,000 tested, under 10 active | AID 708;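 active = at 10 µM dose, initial 340 nm absorbance at least 2 fold that of control wells; inactive = change under 2 fold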;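 note: initial absorbance extrapolated from kinetic A340 decline of NADH oxidation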
Autofluor 339: intrinsic fluorescence of library compounds, ex339/em460 – biochemical, MLSMR library, data from DPM-DC assay, artefact control, profiling panel; compound autofluorescence, ex339/em460 nm, NADH buffer; active compounds read high; 1 = no-compound wells, NADH background; fluorescence fold increase at 10 µM; 65,000 compounds, 5.5% hits; AID 709;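 active = at 10 µM, mean starting fluorescence two-fold or more over control wells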;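 note: signal is the first read of a kinetic run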
NADH enzymes: inhibition of NAD/NADH coupling enzymes, library profiling. IC50, µM (top dose mostly 10 µM). 65,000 compounds, 0.02% hits. AID 774. coupled PK/LDH NADH assays, four targets;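 active = single-dose screening hits from any of four coupled enzyme assays that gave an IC50 when retested across doses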;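 note: the DPM-DC format reads NADH fluorescence rather than 340 nm absorbance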
Spn PMK inh: blocks S. pneumoniae phosphomevalonate kinase | purified PMK, PK/LDH-coupled NADH absorbance 340 nm | inhibition, % at 10 µM | 65,000 compounds, 0.49% hits;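 active = top-ranked compounds by inhibition in the single 10 µM screen, taking a fixed number of the strongest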
Spn MK inh: blocks S. pneumoniae mevalonate kinase | purified MK, PK/LDH-coupled NADH absorbance 340 nm | inhibition, % at 10 µM | 65,000 compounds, 0.48% hits;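 active = ranked among the strongest by inhibition in the single 10 µM screen, a fixed top-ranked set picked for dose follow-up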
Large screens that a line does not name were inactive; [ ] = dose if it differs, or a comment.

COC(=O)c1[nH]c2cc(OC)ccc2c1N	Autofluor 339 3.8 (not shown: DPM-DC inhibit)
Cc1cc2c(cc1C)NC(c1c(C)n(C)n(-c3ccccc3)c1=O)C1=C(CC(C)(C)CC1=O)N2 (centres undefined)	Autofluor 339 2.6
CCc1ccccc1N(CC(=O)NCc1ccco1)C(=O)c1snc(C(N)=O)c1N	Autofluor 339 3.3 (not shown: DPM-DC inhibit)
COc1cccc(NC(=O)c2nnn(Cc3ccc(Br)cc3F)c2N)c1	none
COc1ccc2[nH]cc(C(=O)CN3CCN(C(=O)c4ccco4)CC3)c2c1	none
Cc1cc(N2CCN(C(=O)c3ccco3)CC2)n2ncnc2n1	Spn MK inh 42
COC(=O)c1cc(COc2ccc3c4c(c(=O)oc3c2)CCCC4)c(C)o1	Autofluor 339 2.2 (not shown: DPM-DC inhibit)
COc1ccc(CC(=O)Nc2ccc(-c3nc4cc(C)ccc4o3)c(O)c2)cc1OC	Autofluor 339 2.19 (not shown: DPM-DC inhibit)
CCCOc1ccccc1C1C(C(=O)OC)=CN(C(C)C)C=C1C(=O)OC	Autofluor 339 3.9 (not shown: DPM-DC inhibit)
COc1ccc(OC)c(-c2nc(C(N)=O)c3[nH]c(=O)n(-c4ccc(F)cc4)c3n2)c1	none
O=C(CSc1nc2ccccc2[nH]1)N1CCN(c2ccc(F)cc2)CC1	none
CCOCCn1c(CN2CCN(CC)CC2)nc2c1c(=O)n(C)c(=O)n2C	none
CC1(C)CC(n2c(NCCO)nc3c(c2=O)C2(CCCC2)Cc2ccccc2-3)CCO1 (centres undefined)	Autofluor 339 2.05 (not shown: DPM-DC inhibit)
Cc1cc2oc(=O)cc(Cn3ccnc3)c2cc1C	none
Cc1cc(=O)c2cc(Cl)ccc2[nH]1	none
Cc1c(-c2ccccc2)nc(N)c(C#N)c1-c1ccco1	Autofluor 339 2.6
O=C(NC1CCCCCCC1)c1ccccc1O	Autofluor 339 2.97
COc1cc2cc(CN(CCO)S(=O)(=O)c3ccccc3Cl)c(=O)[nH]c2cc1OC	Autofluor 339 3.08
CCCCn1c2nc3ccccc3nc2c2c(=O)n(CC(C)C)cnc21	none (no result: DPM-DC inhibit)
COc1cccc(-n2nnc3c(=O)n(Cc4ccccc4F)cnc32)c1	none
CC(C)c1cc(=O)oc2c3c4c(cc12)CCCN4CCC3	Autofluor 339 2.1 (not shown: DPM-DC inhibit)
CC(C)Cc1nc(N2CCOCC2)c(C#N)c2c1COC(C)(C)C2	Autofluor 339 2.4 (not shown: DPM-DC inhibit)
Cc1cc(N2CCN(c3ccccn3)CC2)n2c(nc3ccccc32)c1C#N	Autofluor 339 2.2
O=c1c2c3n(c(=O)nc2[nH]n1-c1ccccc1)CCCCC3	none
CCOC(=O)CC1=NC(=O)CS1	none
COC(=O)c1ccc(COc2ccc3c(C)c(C)c(=O)oc3c2C)o1	Autofluor 339 2
CCCn1c2ccccc2c2nnc(SCC(=O)Nc3ncccn3)nc21	none
COc1ccc(CCNc2oc(-c3ccco3)nc2C#N)cc1	Autofluor 339 2.4
COc1ccc(-c2cn3cccnc3n2)cc1NC(=O)C1CCCC1	Autofluor 339 4.8 (not shown: DPM-DC inhibit)
Cc1ccc2[nH]c3c(=O)n(CCCN4CCN(C)CC4)cnc3c2c1	Autofluor 339 2.11
Cc1cc(N2CCOCC2)nc(SCC(=O)c2ccccc2)n1	none
CCOC(=O)c1[nH]c2ccc(OC)cc2c1NC(=O)c1nonc1C	none
Cn1c(=O)cc(SCC(=O)N2CCCC2)c2ccccc21	none
Cn1c2ccc(F)cc2c2ncn(CCN3CCOCC3)c(=O)c21	none
Cc1ccc2nc3c(cc(C(=O)NCCCn4ccnc4)n3C)c(=O)n2c1	Autofluor 339 3.9 (not shown: DPM-DC inhibit)
CCOC(=O)CSc1nc(-c2ccncc2)ccc1C#N	none
COc1ccc2[nH]c(=O)c(CN(C(=O)C3CCCO3)c3cccc(C)c3)cc2c1 (centres undefined)	Autofluor 339 2.4
COc1ccc(NC(=O)C2CCCCN2CC(=O)OCc2ccccc2)cc1OC (centres undefined)	none
COc1cc(CNC2CCCC2)cc(OC)c1	Spn MK inh 41
N#Cc1c(N)n(C2CCCCC2)c2nc3ccccc3nc12	Autofluor 339 3.9 (not shown: DPM-DC inhibit)
CCCCc1cc(=O)oc2cc(OCc3nn[nH]n3)c(Cl)cc12	Autofluor 339 2.5

From PubChem
